Experimental data from PubChem BioAssay (NCI).
The panel holds about 79,000 compounds, 15% with a hit somewhere; the sample as a whole holds those more often. Values without a mark were called inactive. The source made the active and inactive calls. No stated cut-off is given here; in the data, active means growth inhibition above about 70%; inactive means the rest. *1 amine or outer side, *2 acyl side, *3 side chain or, on linkers, in order; H or OH if unused. Where a SMILES comes first, the peptide text is derived from it. Bridges are numbered along the chain shown (N, C = ends). [ ]: non-standard residue; d: D form. The star is where a group is joined. Fmoc = O=C(OCC1c2ccccc2-c2ccccc21)*; X9 = O=C(C(CCCCNO[*:3])N[*:1])[*:2]

Columns and labels:
[1] = NCI Yeast Anticancer Drug Screen. Data for the rad50 strain (AID 155);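 further: 0% = growth of vehicle-only cultures of the same strain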; conditions: S. cerevisiae rad50 strain growth inhibition; at 50.0 µM; hits give high values
Procedure, shortened: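 DNA repair mutant yeast, compound exposure, growth read-out; inhibition is taken relative to vehicle.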

[2] = NCI Yeast Anticancer Drug Screen. Data for the mec2-1 strain (AID 157); conditions: S. cerevisiae mec2-1 strain, at 50.0 µM, hits give high values
Procedure, shortened: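 Compounds were applied to mec2-1 yeast cells. Their growth was then compared with that of vehicle-treated cultures to give growth inhibition.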

[3] = NCI Yeast Anticancer Drug Screen. Data for the sgs1 mgt1 strain (AID 161);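 further: 0% = growth of cultures given vehicle only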; conditions: S. cerevisiae sgs1 mgt1 strain, at 50.0 µM, hits give high values
Procedure, shortened: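 Yeast cells carrying a defined DNA-repair defect were exposed to test compounds. Growth inhibition was measured relative to vehicle-treated controls.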

[4] = NCI Yeast Anticancer Drug Screen. Data for the cln2 rad14 strain (AID 165);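 further: 0% = growth equal to vehicle treated cultures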; conditions: S. cerevisiae cln2 rad14 strain, at 50.0 µM, hits give high values
Procedure, shortened: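 Strain: cln2 rad14 yeast, altered in cell cycle control and DNA damage repair. Read-out: growth inhibition vs vehicle.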

[5] = NCI Yeast Anticancer Drug Screen. Data for the bub3 strain (AID 167); conditions: S. cerevisiae bub3 mutant strain, at 50.0 µM, hits give high values
Procedure, shortened: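 In this screen, a yeast mutant lacking normal mitotic checkpoint function is challenged with compound. Relative growth versus vehicle gives the inhibition value.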

[6] = NCI Yeast Anticancer Drug Screen. Data for the mlh1 rad18 strain (AID 175); conditions: S. cerevisiae mlh1 rad18 strain growth inhibition; at 50.0 µM; hits give high values
Procedure, shortened: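 A repair-deficient yeast strain is exposed to test compound, and growth is scored relative to vehicle-treated controls.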

Structure (SMILES)	growth inhibition [1]	growth inhibition [2]	growth inhibition [3] [%]	growth inhibition [4]	growth inhibition [5]	growth inhibition [6]
CCC1c2ccccc2[C@H]2C(c3ccccc3)=NN(c3ccccc3)[C@H]2N1CC (stereo partly specified)	26.6%	-5.05%	-0.7	-2.9%	1.5%	40.5%
COc1ccc2c(c1)C1(C)CCCC(C)(C=O)C1CC2 (stereo unspecified)	5.5%	-2.75%	-3.65	-1.25%	10.4%	4.75%
Cc1cc(C(C)(C)C)cc(C)c1[N+](=O)[O-]	18.7%	-7.55%	-17.9	8.2%	-7.1%	7.25%
N#Cc1ccc(Oc2ccc(C#N)cc2)cc1	12.2%	-19.6%	-8.45	18.4%	-0.4%	-1.1%
C=CCN(N=O)C(=O)N(CCC)CCCC(NC(C)=O)C(=O)NCc1ccccc1 (stereo unspecified)	-3.2%	-27.2%	-14.4	22.6%	2.9%	-14.2%
O=C(O)c1ccc(NC(=S)NC(=O)c2cccc([N+](=O)[O-])c2)cc1	5.55%	16%	16	16.8%	23.6%	23.6%
COc1ccc(NC(=O)Nc2ccc(Br)cc2)cc1	-9.55%	5.7%	-0.15	-34%	-4.6%	-15.2%
O=S1(=O)CC=CC1	-10.2%	3.45%	-7.95	13.2%	11.9%	3.15%
COC(=O)c1cc2c(cc1N=Cc1ccccc1Cl)OCO2	0.45%	4.3%	12.1	-1.65%	-0.85%	6.35%
Cc1ccc(NC(=O)c2ccccc2[N+](=O)[O-])cc1	12.5%	15.8%	0.1	20.4%	-2.1%	-10.2%
CC(=O)OCCOCNC(=S)N/N=C/c1ccccn1	24.2%	26%	-8.35	6.7%	12.6%	45.6%
CCN(CC)CC(=O)Nc1c(C(N)=O)nnn1Cc1cc(Cl)c(C(=O)c2ccc(Cl)cc2)c(Cl)c1	41.8%	-14.5%	5.15	7.95%	15.9%	-36.1%
NC(N)=NC1NCC(=O)S1 (stereo unspecified)	0.2%	-5.65%	4.3	4.6%	7.15%	21.9%
CCCCCCCCCCCCCCCC(=O)O	-12.9%	-34.1%	-18.9	-2.9%	-29.8%	-34.9%
C[CH2][GeH][CH2]C.C[CH2][Ge]([CH2]C)[CH2]C	95.2% (active)	97% (active)	60.8	96.5% (active)	96% (active)	94.8% (active)
CCOC(=O)NC(=S)NC(C)c1ccccc1 (stereo unspecified)	-10.2%	10.6%	35.5	-8.85%	15%	1.15%
Clc1ccc(CSc2ccc3nncc(SCc4ccc(Cl)cc4Cl)c3c2)c(Cl)c1	36%	5.8%	15.1	36.8%	15.1%	17.6%
O=C1C=C(C2CCCCC2)C(=O)c2ccccc21	17%	2.6%	15.4	18.3%	58.5%	10.3%
C=CCOC(=O)C1CC=CCC1C(=O)OCC=C (stereo unspecified)	-17.6%	-26.9%	-17.9	-15.2%	-3.95%	-9.8%
COc1ccc(C(C)c2cc3c(cc2OC)OCO3)cc1OC (stereo unspecified)	-4.95%	-6.7%	11.1	5.2%	16.9%	25.3%
O=C(N/N=C/c1cc(Br)cc(Br)c1O)c1ccccc1	3.85%	-1.4%	11.3	3.85%	-2.05%	28.4%

Structure (SMILES)	growth inhibition [1]	growth inhibition [2]	growth inhibition [3] [%]	growth inhibition [4]	growth inhibition [5]	growth inhibition [6]
NC(=O)CNC(=O)C1CCCN1C(=O)C1CCCCNOC(=O)CCC(NC(=O)OCC2c3ccccc3-c3ccccc32)C(=O)NC(Cc2c[nH]c3ccccc23)C(=O)N1 (stereo unspecified) (Fmoc-EW[X9]PG-NH2; ester 1-3; configuration not given here)	-16.5%	-14.7%	-22.2	18.4%	4.1%	-6.35%
O=C(c1ccc(Br)cc1)C1SC2(C(=O)c3ccc(Br)cc3)SC(C(=O)c3ccc(Br)cc3)C(C(=O)c3ccc(Br)cc3)SC2(C(=O)c2ccc(Br)cc2)SC1C(=O)c1ccc(Br)cc1 (stereo unspecified)	-8.8%	3.75%	-17.4	-11.9%	-2.95%	-24.4%
CCOc1ccc(C2OCC(C)O2)cc1OC (stereo unspecified)	13.2%	13.6%	2.3	10.3%	-0.5%	11.7%
Cc1ccc2nc(NC(=O)OCc3ccccc3)sc2c1	4.1%	20.1%	-11.8	6.95%	8.6%	9.65%
CC(=O)OC(C)(C)[C@@H]1CC[C@H](C)C2=C(C1)[C@@H](C)CC2	-13.8%	-30.9%	-23.9	2.05%	-16.1%	-16.1%
NC(=N\C1=NCCN1)/C(N)=N/C1=NCCN1	-13.4%	5.35%	-1.35	-29.5%	-2.3%	-13.2%
Cc1cc2c(C)nn(Cc3ccc(Cl)cc3)c2c(C#N)c1C	25.4%	-8.85%	15.6	2.85%	22.1%	18.9%
CCC(=O)OCCCCCCOC(=O)CC	18.3%	6%	12.5	-15%	19.9%	-5.9%
NC(Cc1ccccc1)C(=O)CCl (stereo unspecified)	31.6%	29.8%	40.8	18.4%	36.2%	46.5%
CCCCCCCCCCC(=O)OCC	-30.2%	0.65%	-21.4	-1.85%	1.2%	-32.8%
C(=N\N1CCN(/N=C/c2ccc3ccccc3n2)CC1)/c1ccc2ccccc2n1	38.1%	13.1%	11.9	26.5%	1.5%	32.4%
Cc1ccccc1NC(=O)CN1CCCC(C)C1 (stereo unspecified)	10.7%	-34.8%	0.9	11.3%	-16.2%	5.45%
CC1=C2CC/C(C)=C/CCC3(C)OC3CC/C(C)=C/C2OC1=O (stereo unspecified)	-8.7%	-21.9%	13.3	15.6%	5.25%	-20.1%
CC(=O)c1cc([N+](=O)[O-])c(O)cc1O	36.1%	2.25%	18.1	-16.8%	25.9%	41%
COc1cc(O)c(C(=O)C2Cc3ccccc32)c(OC)c1 (stereo unspecified)	-20.6%	12.5%	24.1	21.6%	9.1%	41.8%
O=C1c2cc3c(cc2C(=O)c2ncccc21)CCCC3	64.7%	48.4%	62.1	10.3%	71.1% (active)	76.1% (active)
O=C(NCCc1c[nH]c2ccccc12)C(F)(F)F	-15.8%	7.6%	18.2	6.85%	29.2%	0.3%
CC(=O)NC1C(O)CC(OCCCSCCN)(C(=O)O)OC1C(O)C(O)CO (stereo unspecified)	-6.25%	-22.6%	-23.1	11.3%	-16.8%	-26.5%
COCCCN(Cc1cc(OC)c(OC)c(OC)c1)C(=S)Nc1cccc(SC)c1	13.8%	-19.4%	40.5	25.6%	51.2%	16.6%
O=C(O)/C=C/c1cnc[nH]1	-4.9%	-2.3%	-5.65	11.9%	9.65%	-1%
